This is part of a sample that, as a whole, favours compounds with a hit. Of some 83,000 tested, about 20% had one in any assay.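 Testing used 96-well plates and a 48-hour single-concentration exposure. Example: -40 means 40% of the starting cells died.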 Values without a mark were called inactive. Activity calls are given as the source filed them. How the source made its calls: active means growth percent below 10; inactive means the rest.

Among the test systems are HT29 colon; SNB-75 CNS; SNB-19 CNS; U251 CNS; PC-3 prostate; SK-MEL-5 melanoma; UACC-62 melanoma; LOX IMVI melanoma; SK-MEL-28 melanoma.
What all share (assay): NCI-60 one-dose screen, 48 h (100 = growth as untreated, 0 = no growth, -100 = all killed)
Details in all cases: 10 µM unless noted

In the case of `O=C(Nc1ccc(Oc2ccc(NC(=O)Nc3ccccc3Cl)cc2)cc1)Nc1ccccc1Cl`, the growth with HT29 colon was 45.9%; with SNB-75 CNS it was 58.2%; in the experiment with SNB-19 CNS it was 115%; in the experiment on U251 CNS, 24.6%; in the experiment with PC-3 prostate it was 1.99% (active); in the experiment with SK-MEL-5 melanoma it was 62.5%. Also, the growth in the experiment with UACC-62 melanoma is 45.9%; with LOX IMVI melanoma it was 48.5%; in the experiment on SK-MEL-28 melanoma, -17.7% (active).
As for `CCCCCNCCCCCNc1cc(OC)cc2cccnc12`, the growth was 64.2% with HT29 colon; 61.7% in the experiment on SNB-75 CNS; 94.1% in the experiment with SNB-19 CNS; 79.8% in the experiment with U251 CNS; 69.6% with PC-3 prostate; 31.1% with SK-MEL-5 melanoma. Also, the growth is 75.3% with UACC-62 melanoma, 95.5% in the experiment on LOX IMVI melanoma and 91.9% with SK-MEL-28 melanoma.
Turning to `C/C(=N\NC(=S)Nc1ccccc1)c1ccccn1`, the growth in the experiment on HT29 colon is 34.4%; in the experiment on SNB-75 CNS, 79.9%; in the experiment on SNB-19 CNS, 43.5%; with U251 CNS, 32.1%; in the experiment with PC-3 prostate, 31.6%; in the experiment with SK-MEL-5 melanoma it was 16.5%. Further, the growth with UACC-62 melanoma is 16.4%; in the experiment with LOX IMVI melanoma it was 37.3%; with SK-MEL-28 melanoma, 59.8%.
As to `Cc1cc(C)c2c(n1)sc1c(Nc3ccc(OCc4ccccc4)cc3)ncnc12`, the growth was 103% in the experiment with HT29 colon; 108% in the experiment with SNB-75 CNS; 101% with SNB-19 CNS; 98.4% in the experiment with U251 CNS; 96.2% in the experiment on PC-3 prostate; 104% with SK-MEL-5 melanoma. Also, the results for the growth in the experiment on UACC-62 melanoma, in the experiment on LOX IMVI melanoma and with SK-MEL-28 melanoma were 105%, 91.7% and 114%, respectively.
On to `CCOC(=O)c1ccc(NC(=O)NC2=NCCS2)cc1`, for which the growth in the experiment with HT29 colon was 106%; in the experiment on SNB-75 CNS, 21.5%; in the experiment with SNB-19 CNS it was 54.3%; with U251 CNS it was 26.6%; in the experiment on PC-3 prostate, 16%; with SK-MEL-5 melanoma it was 75.9%. Also, the growth was 78.9% in the experiment on UACC-62 melanoma, 92.4% in the experiment on LOX IMVI melanoma and 87.3% with SK-MEL-28 melanoma.
With `COc1cc2nccc(Oc3ccc(NC(=O)C4(C(=O)Nc5ccc(F)cc5)CC4)cc3)c2cc1O`, the growth in the experiment on HT29 colon was 95.1%; with SNB-75 CNS, 34%; in the experiment with SNB-19 CNS, 82%; with U251 CNS it was 66%; with PC-3 prostate it was 57.1%; in the experiment with SK-MEL-5 melanoma, 66.4%. For the same compound, the growth was 34.8% with UACC-62 melanoma and 39.8% with LOX IMVI melanoma.
In the case of `SCc1ccc(CS)cc1`, the growth in the experiment with HT29 colon was 120%; in the experiment on SNB-75 CNS, 109%; in the experiment on SNB-19 CNS, 115%; in the experiment on U251 CNS it was 101%; in the experiment on PC-3 prostate, 98.1%; in the experiment on SK-MEL-5 melanoma, 95.7%. Moreover, the results for the growth in the experiment on UACC-62 melanoma, in the experiment on LOX IMVI melanoma and with SK-MEL-28 melanoma were 105%, 96.2% and 112%, respectively.
As to `CC1CN(CCCOC(=O)Nc2ccc(Cl)cc2)CCN1C(C)(C)C` (stereo not given), the growth in the experiment with HT29 colon was 104%; in the experiment on SNB-75 CNS it was 114%; in the experiment with SNB-19 CNS it was 98.1%; with U251 CNS, 108%; with PC-3 prostate, 90%; in the experiment on SK-MEL-5 melanoma, 97.6%. Further, the growth in the experiment with UACC-62 melanoma is 84.8%; in the experiment with LOX IMVI melanoma, 91.9%; with SK-MEL-28 melanoma, 106%.
For `O=C(c1ccc(C(F)(F)F)c(Cl)c1)N(Cc1ccc(Cl)cc1)c1ccc(-c2cc(C(F)(F)F)[nH]n2)c(O)c1`, the growth is 5.34% (active) in the experiment with HT29 colon; 10.3% in the experiment with SNB-75 CNS; 26.2% with SNB-19 CNS; 4.18% (active) in the experiment on U251 CNS; 11.2% with PC-3 prostate; -42.9% (active) in the experiment with SK-MEL-5 melanoma. Moreover, the results for the growth in the experiment with UACC-62 melanoma, in the experiment with LOX IMVI melanoma and in the experiment on SK-MEL-28 melanoma were 14.5%, 4.7% (active) and 30.8%, respectively.
Take `O=c1cc(-c2ccc3c(c2)OCCO3)oc2cc(Cl)ccc12`: the growth in the experiment with HT29 colon is -16.8% (active); in the experiment on SNB-75 CNS it was -38.5% (active); in the experiment with SNB-19 CNS it was 30.3%; with U251 CNS it was 4.26% (active); in the experiment with PC-3 prostate it was 43.3%; with SK-MEL-5 melanoma, 76.3%. Besides, the growth in the experiment with UACC-62 melanoma was 65.1%; in the experiment with LOX IMVI melanoma, 32.1%; with SK-MEL-28 melanoma, 21.4%.
`O=C(Nc1ccc(Cl)c(C(F)(F)F)c1)c1ccc(Nc2ccc(Cl)nn2)cc1`: the growth in the experiment with HT29 colon is 61.7%; in the experiment with SNB-75 CNS, 84.2%; with SNB-19 CNS it was 76.7%; in the experiment on U251 CNS it was 51.5%; in the experiment with PC-3 prostate, 49.6%; in the experiment with SK-MEL-5 melanoma, 59.6%. Also, the values for the growth with UACC-62 melanoma, with LOX IMVI melanoma and in the experiment with SK-MEL-28 melanoma were 51.9%, 54.7% and 72.5%, respectively.
Take `O=C(NCCNC(=O)c1cc(S(=O)(=O)NCCc2ccccc2)c(O)c(O)c1O)c1cc(S(=O)(=O)NCCc2ccccc2)c(O)c(O)c1O`: the growth is 108% in the experiment with HT29 colon; 63% with SNB-75 CNS; 35.7% with SNB-19 CNS; 31.3% in the experiment on U251 CNS; 40.2% with PC-3 prostate; 15.6% in the experiment with SK-MEL-5 melanoma. Moreover, the growth is -15% (active) with UACC-62 melanoma, 15% with LOX IMVI melanoma and 54.2% in the experiment on SK-MEL-28 melanoma.
In the case of `CC(=O)O[C@H]1[C@H](CC#CC#CC[C@@H]2C[C@]3(C)[C@H]4CC=C5[C@H]6[C@@H](C)[C@H](C)CC[C@]6(C(=O)NCCCCCCCCN)CC[C@@]5(C)[C@]4(C)CC[C@H]3C(C)(C)[C@H]2OC(C)=O)C[C@]2(C)[C@H]3CC=C4[C@H]5[C@@H](C)[C@H](C)CC[C@]5(C(=O)NCCCCCCCCN)CC[C@@]4(C)[C@]3(C)CC[C@H]2C1(C)C`, the growth with HT29 colon is 98.2%; in the experiment on SNB-75 CNS it was 94.7%; in the experiment with SNB-19 CNS it was 107%; with U251 CNS, 98.2%; with PC-3 prostate, 92.8%; with SK-MEL-5 melanoma, 105%. Further, the growth in the experiment on UACC-62 melanoma was 112%; in the experiment on LOX IMVI melanoma it was 96.9%; in the experiment with SK-MEL-28 melanoma, 124%.
As to `COc1ccc(/C=C(/C(=O)N2CCN(c3ccccc3)CC2)c2cc(OC)c(OC)c(OC)c2)cc1O`, the growth in the experiment on HT29 colon is 48.4%; in the experiment on SNB-75 CNS, 67.8%; in the experiment with SNB-19 CNS, 27.1%; in the experiment on U251 CNS, 8.04% (active); with PC-3 prostate, 23.4%; in the experiment on SK-MEL-5 melanoma it was -13.7% (active). Besides, the growth in the experiment on UACC-62 melanoma was 27.1%; in the experiment on LOX IMVI melanoma it was 14.7%; in the experiment with SK-MEL-28 melanoma, 62.3%.

The values above are taken from PubChem BioAssay (NCI).
